# Results from PubChem BioAssay.
# Activity calls are given as the source filed them.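 Rule for the calls, unless noted: active = inhibition at or above 50% at 10 µM; inactive = inhibition below 50%.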
# Columns and labels:
# [1] = inhibitors of TNFa-induced NFkB p65 translocation, primary screen, imaging, HUVEC, MLSMR starter and 10KST1 sets (AID 438;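 active = inhibition above 20% together with a positive visual image hit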;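 note: compound added about 3h40 before a 20 min TNFalpha stimulation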;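 for inhibition: signal is the nuclear over cytoplasmic p65 intensity ratio per well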); conditions: HUVEC TNFa-induced p65 nuclear translocation; cell count: measured here: nuclei count (cytotoxicity indicator), at 2.08 µM; inhibition: at 2 µM, stronger effect = higher value, 0% TNFa-plus-vehicle, 100% no-TNFa wells
# [2] = inhibitors of mutant huntingtin aggregation, primary screen, imaging, exon1htt(103Q)mCFP cells, high-content imaging (AID 483;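 active = visual image review flags a hit and inhibition of aggregation exceeds 20%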;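 note: compound exposure lasted 3 days before fixation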;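 for nuclei count: percent of the per-plate median nuclei count of sample wells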); conditions: exon1htt(103Q)mCFP cell line, aggregate imaging, at 2 µM; inhibition of aggregation: stronger effect = higher value; nuclei count: measured here: cell count, toxicity
# [3] = inhibitors of E-selectin induction by TNFa, primary screen, imaging, HUVEC, immunofluorescence, MLSMR starter and 10KST1 sets (AID 487;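 active = visually confirmed hit in the image check and inhibition above 20%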;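 for inhibition: signal is fraction of cell area covered by stained E-selectin grains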;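 for nuclei count: 100% = median nuclei count of all wells on the same plate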); conditions: HUVEC TNFalpha-induced E-selectin immunofluorescence imaging, at 2 µM; inhibition: stronger effect = higher value; nuclei count: measured here: cell number, toxicity
# [4] = molecular target: Voltage-gated potassium channel subunit beta-2 (Rattus norvegicus) (UniProt P62483); experiment: KvBeta enzyme negative modulators, primary screen, biochemical, NADPH fluorescence (AID 622;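 active = fluorescence slope higher than the sample average by over 3 SD, cut at about -0.22 in these data, passing the limit was not always enough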;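 note: slope of raw intensity against log time taken from 70 to 1610 s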); conditions: recombinant KvBeta, 4-cyanobenzaldehyde reduction, at 10 µM, stronger effect = higher value
# [5] = molecular target: Voltage-gated potassium channel subunit beta-2 (Rattus norvegicus) (UniProt P62483); experiment: KvBeta positive modulators, primary screen, biochemical, NADPH fluorescence (AID 623;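 active = NADPH fluorescence slope more negative than the mean of all samples by about 3 SD, 99.7% confidence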;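 note: fluorescence intensity change per second fitted from 20 to 320 s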); conditions: Recombinant KvBeta, NADPH fluorescence decrease slope, 10 min; at 10 µM; stronger effect = lower value
# [6] = molecular target: Alpha-2C adrenergic receptor (Homo sapiens) (UniProt P18825); experiment: modulators of alpha2C/GIRK thallium flux, primary screen, cell-based, HEK293 alpha2C/GIRK1/2 (AID 624;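 active = fluorescence slope after compound addition differing from the mean of all screened samples at 99.7% confidence, in either direction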;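 note: slope of fluorescence ratio to pre-addition baseline per second over 15 to 24 s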); conditions: thallium flux BTC fluorescence, at 10 µM, actives lie on both sides
# [7] = inhibitors of Sendai virus-induced IRF3 signaling, primary screen, TLR/RLR signaling modifier project, cell-based, Sendai virus stimulus, luciferase, 10K MLSCN set (AID 602276); conditions: HEK293 RL24 IRF3 luciferase reporter, at 10 µM, stronger effect = higher value;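 note: firefly luciferase from ISG56 promoter only with Renilla not read in this screen; 0% = Sendai virus plus DMSO and 100% = medium plus DMSO without virus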
# [8] = inhibitors of poly I:C-induced TLR3 signaling, primary screen, cell-based, poly I:C stimulus, luciferase, 10K MLSCN set (AID 602277;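 active = inhibition of the reporter signal at or above 50%; inactive = inhibition below 50%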); conditions: HEK293-TLR3 RL24 IRF3 luciferase reporter, at 10 µM, stronger effect = higher value
# Sequence of Voltage-gated potassium channel subunit beta-2 (Rattus norvegicus) (P62483 whole entry, looked up): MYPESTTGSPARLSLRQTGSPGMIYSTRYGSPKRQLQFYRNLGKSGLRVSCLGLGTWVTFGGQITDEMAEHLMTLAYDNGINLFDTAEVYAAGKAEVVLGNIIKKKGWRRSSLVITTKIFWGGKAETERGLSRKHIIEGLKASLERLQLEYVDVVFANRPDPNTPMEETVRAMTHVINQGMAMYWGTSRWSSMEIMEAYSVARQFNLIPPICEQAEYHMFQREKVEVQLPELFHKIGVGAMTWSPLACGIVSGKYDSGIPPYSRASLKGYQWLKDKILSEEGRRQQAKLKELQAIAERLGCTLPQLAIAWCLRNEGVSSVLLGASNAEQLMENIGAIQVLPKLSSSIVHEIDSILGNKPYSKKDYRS
# Sequence of Alpha-2C adrenergic receptor (Homo sapiens) (P18825 whole entry, looked up): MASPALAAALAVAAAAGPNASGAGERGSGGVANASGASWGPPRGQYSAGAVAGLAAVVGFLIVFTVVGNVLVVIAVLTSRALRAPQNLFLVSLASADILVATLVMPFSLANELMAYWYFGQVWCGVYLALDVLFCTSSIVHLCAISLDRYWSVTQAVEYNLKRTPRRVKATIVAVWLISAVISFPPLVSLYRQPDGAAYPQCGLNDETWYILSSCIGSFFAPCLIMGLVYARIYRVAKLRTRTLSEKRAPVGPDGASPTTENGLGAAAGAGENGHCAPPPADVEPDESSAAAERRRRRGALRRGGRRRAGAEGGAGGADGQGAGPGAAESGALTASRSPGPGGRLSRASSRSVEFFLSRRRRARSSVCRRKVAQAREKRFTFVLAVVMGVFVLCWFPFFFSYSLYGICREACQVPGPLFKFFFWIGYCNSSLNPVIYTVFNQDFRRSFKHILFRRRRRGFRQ
Structure (SMILES),cell count [1],inhibition [1],inhibition of aggregation [2],nuclei count [2],inhibition [3],nuclei count [3],fluorescence slope [4],NADPH fluorescence slope [5],slope [6],inhibition [7],inhibition [8]
Cc1ccc2[nH]cc(C(=O)CN3CCC4(CC3)OCCO4)c2c1,355,2% (inactive),14.9% (inactive),88%,-18.9% (inactive),122%,-0.619 (inactive),-9.1e-06 (inactive),0.00468 (inactive),4.24% (inactive),7.68% (inactive)
CCOC(=O)C1=C(C)OC(N)=C(C#N)C1c1ccoc1 (stereo not drawn),558,-4.8% (inactive),-7.5% (inactive),81.3%,24.7% (inactive),78.9%,-0.428 (inactive),-6.9e-05 (inactive),0.00431 (inactive),9.81% (inactive),33% (inactive)
Cc1c2cnn(CC(=O)N3CCN(c4ncccn4)CC3)c(=O)c2c(C)n1Cc1ccc(F)cc1,405,-9.2% (inactive),4.7% (inactive),99.5%,-130% (inactive),118%,-0.371 (inactive),-3.3e-05 (inactive),0.00444 (inactive),-14.2% (inactive),-8.56% (inactive)
O=C(O)c1cc(Cl)c(Cl)cc1C(=O)N1CCCC1,291,0% (inactive),14.8% (inactive),88.1%,7% (inactive),104%,-0.311 (inactive),4.1e-07 (inactive),0.00644 (inactive),9.27% (inactive),22.8% (inactive)
Cc1ccc(-c2cc(C(F)F)nc(NCC3CCCO3)n2)cc1 (stereo not drawn),647,1.4% (inactive),15.9% (inactive),87.5%,-135% (inactive),128%,-0.524 (inactive),1.3e-05 (inactive),0.00547 (inactive),-25.4% (inactive),-60.9% (inactive)
CCn1c(=O)cc(OCC(=O)Nc2nc(C)cs2)c2ccccc21,809,-1.7% (inactive),-24.7% (inactive),90.4%,-54.6% (inactive),125%,-0.525 (inactive),-3.4e-05 (inactive),0.00615 (inactive),7.74% (inactive),32.8% (inactive)
CCOc1ccccc1C1NC(=O)NC(C)=C1C(=O)OC1CCCC1C (stereo not drawn),686,2.9% (inactive),-3.3% (inactive),103%,13.9% (inactive),99.1%,-0.488 (inactive),-5e-05 (inactive),0.00539 (inactive),16.6% (inactive),22.2% (inactive)
Cn1c(C(=O)NCCCN2CCCCCC2)cc2c(=O)n(C)c3ccccc3c21,653,5.5% (inactive),-31.5% (inactive),76.6%,-33.1% (inactive),101%,-0.639 (inactive),-4.1e-06 (inactive),0.00675 (inactive),72.2% (active),79% (active)
Cc1nc2ncnn2c(N2CCC(C(=O)NC3CCCC3)CC2)c1Cc1ccccc1,400,2.7% (inactive),-20.2% (inactive),116%,-87.8% (inactive),117%,-0.463 (inactive),-0.000271 (inactive),0.00426 (inactive),5.2% (inactive),25.7% (inactive)
Cc1ccc2cc(CN(CCN3CCCC3)C(=O)Nc3ccc(F)cc3)c(=O)[nH]c2c1C,540,-29.6% (inactive),-45.2% (inactive),109%,-47.4% (inactive),111%,-0.587 (inactive),2.1e-05 (inactive),0.00603 (inactive),3.48% (inactive),16.1% (inactive)
CCN(CCCNS(=O)(=O)c1ccc2c(c1)oc(=O)n2C)c1cccc(C)c1,740,-0.6% (inactive),-22.6% (inactive),110%,-21.3% (inactive),102%,-0.574 (inactive),9.4e-07 (inactive),0.00612 (inactive),18.1% (inactive),32.9% (inactive)
COc1ccccc1N1CC(C(=O)Nc2cccc(C(=O)O)c2)CC1=O (stereo not drawn),495,-16.1% (inactive),10.1% (inactive),76.3%,-32.1% (inactive),127%,-0.547 (inactive),2.1e-05 (inactive),0.00458 (inactive),-5.85% (inactive),-4.45% (inactive)
Cc1ccc2c(c1)N(CC(=O)N1CCCCC1c1cccnc1)C(=O)CO2 (stereo not drawn),442,2.2% (inactive),4.1% (inactive),104%,-48.3% (inactive),104%,-0.345 (inactive),-6.9e-05 (inactive),0.0057 (inactive),-2.12% (inactive),17.4% (inactive)
N#Cc1nc(-c2ccco2)oc1NCCc1ccccc1,686,-7.5% (inactive),-10.1% (inactive),88.8%,-3% (inactive),107%,-0.463 (inactive),-4.3e-05 (inactive),0.0039 (inactive),-33.8% (inactive),-56.1% (inactive)
O=C(CN1CCC(NC(=O)c2ccc(F)cc2)CC1)NCc1ccccc1F,435,4.6% (inactive),-0.1% (inactive),101%,-192% (inactive),110%,-0.438 (inactive),-6.6e-06 (inactive),0.00564 (inactive),10.1% (inactive),23.8% (inactive)
CCOc1ccc2nc(NC(=O)C3CCCN(S(=O)(=O)c4c(C)noc4C)C3)sc2c1 (stereo not drawn),674,-4% (inactive),-0.7% (inactive),108%,-7.3% (inactive),114%,-0.592 (inactive),-1.1e-05 (inactive),0.00699 (inactive),-4.49% (inactive),-47.9% (inactive)
CC(=O)c1ccc(OC(=O)c2cccs2)cc1,305,3.8% (inactive),-6.3% (inactive),99.1%,-41.6% (inactive),105%,-0.498 (inactive),-1.8e-05 (inactive),0.00631 (inactive),-3.03% (inactive),22.4% (inactive)
CCOc1ccc(NC(=O)CSc2nnc(Cc3cccn3C)n2-c2ccc(OC)cc2)cc1,366,-0.3% (inactive),0.9% (inactive),98%,-103% (inactive),117%,-0.489 (inactive),1.6e-05 (inactive),0.0062 (inactive),-4.09% (inactive),-3.93% (inactive)
CCn1c(SCc2nc3ccccc3c(=O)[nH]2)nnc1-c1cccnc1,628,-11.9% (inactive),-9.6% (inactive),107%,-66.6% (inactive),114%,-0.525 (inactive),7.8e-06 (inactive),0.00487 (inactive),21.2% (inactive),25% (inactive)
COC(=O)Nc1nc2c(C)cccc2s1,299,0.7% (inactive),-2.9% (inactive),95.7%,-33.7% (inactive),101%,-0.469 (inactive),9.8e-07 (inactive),0.0031 (inactive),-14.5% (inactive),-45% (inactive)
N#Cc1cnc(SCC(=O)c2ccccc2)nc1N,682,-10.7% (inactive),8.2% (inactive),63.1%,-20.8% (inactive),120%,-0.402 (inactive),-2.9e-05 (inactive),0.00488 (inactive),4.13% (inactive),-24.8% (inactive)
Cc1ccnc2c(N3C(=O)C4C5C=CC(C5)C4(C)C3=O)cccc12 (stereo not drawn),630,-6.5% (inactive),-2.2% (inactive),94.9%,-13.1% (inactive),111%,-0.556 (inactive),-1.1e-05 (inactive),0.00676 (inactive),5.21% (inactive),28.5% (inactive)
N#Cc1cc2ccc(N3CCOCC3)cc2cc1C#N,421,-6.5% (inactive),9.5% (inactive),76.5%,-341% (inactive),103%,-0.0128 (active),1.2e-05 (inactive),0.00303 (inactive),7.25% (inactive),26.1% (inactive)
Cc1cc(C)n(-c2cc(N3CCOCC3)nc(-c3ccccc3)n2)n1,323,-14% (inactive),-20.5% (inactive),105%,-59.2% (inactive),114%,-0.385 (inactive),-1.3e-05 (inactive),0.00416 (inactive),6.61% (inactive),12.6% (inactive)
Cn1c2ccccc2c2ncn(CCCN3CCOCC3)c(=O)c21,715,-0.6% (inactive),-15.1% (inactive),94%,5.6% (inactive),113%,-0.383 (inactive),2e-05 (inactive),0.00539 (inactive),5.16% (inactive),23.7% (inactive)
Cn1c(CNc2nc(-c3ccccc3)cs2)nnc1SCC(=O)N1CCc2ccccc21,628,11.1% (inactive),18.4% (inactive),91.5%,-65.9% (inactive),140%,-0.595 (inactive),-3e-05 (inactive),0.00569 (inactive),-7.07% (inactive),5.89% (inactive)
Cc1c(NC(=O)C2(c3ccccc3)CCOCC2)c(=O)n(-c2ccccc2)n1C,552,11.5% (inactive),9.2% (inactive),90.5%,25.9% (inactive),130%,-0.435 (inactive),2.3e-05 (inactive),0.00624 (inactive),0.891% (inactive),9.22% (inactive)
CCOC(=O)Cn1nnnc1C(C(C)C)N(Cc1cc2c(C)cc(C)cc2[nH]c1=O)C1CCCC1 (stereo not drawn),666,-13.4% (inactive),-17.6% (inactive),97.7%,39.1% (inactive),106%,-0.498 (inactive),1.1e-05 (inactive),0.0076 (inactive),-15.9% (inactive),10.4% (inactive)
